In the library only some 2.9% were active in any assay of this set; here they are far more common.
Peg3 prom inh: Peg3 promoter-driven luciferase inhibitors, primary screen, cell-based, HeLa, luciferase luminescence; HeLa PEG-Prom luciferase reporter, overnight; inhibition, % at 20 µM; 360,000 tested, 1.7% active; AID 588405, 2011;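 active = inhibition of at least 50% at 20 µM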
KKLEB tox: cytotoxicity in KKLEB CF airway cells, primary screen, cytotoxicity control for CF NF-kB inhibitor project, cell-based, uHTS, fluorescence assay plates; activity change (cytotoxicity), % at 5 µM; KKLEB CF airway cells viability, ATPlite luminescence, overnight; stronger effect = lower value; cells stimulated with P. aeruginosa culture filtrate; 360,000 tested, 0.36% active;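 active = corrected activity change at or below -50% at 5 µM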
CF NFkB inh: inhibitors of PAF-induced NF-kB signaling, primary screen, cell-based, GFP fluorescence, uHTS; AID 588850, 2011; inhibition, % at 5 µM; 360,000 tested, 0.86% active; KKLEB NF-kB-GFP reporter, GFP fluorescence overnight;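 active = at least 50% inhibition at 5 µM, scaled per plate between neutral and stimulator controls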;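 also: PAF is a Pseudomonas aeruginosa culture filtrate used as stimulus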
Shn3 inh set2: reduction of Shn3 3'UTR firefly luciferase signal, primary screen, Schnurri-3 inhibitor project, cell-based, Clone20 osteoblasts, set 2; Clone20 osteoblast Shn3 3'UTR firefly luciferase, 24 h; inhibition, % at 12.5 µM; 360,000 tested, 0.52% active;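 active = mean inhibition of at least 75% with every replicate also reaching 75%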
HIF-2a block: HIF-2a reporter inhibitors, primary screen, luminescence, 786-0 RCC cells. 360,000 tested, 0.72% active. inhibition, % at 18.8 µM. 786-0 RCC cells HIF-2a reporter, luciferase luminescence, overnight;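 active = inhibition of the luminescence signal of 40% or more relative to plate controls, in a single-dose primary screen at 18.75 µM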
EBV LMP1 NFkB: EBV LMP1-driven NF-kappaB luciferase reporter inhibitors, primary screen, cell-based, luminescence, single point. LMP1-induced NF-kappaB luciferase reporter cells. inhibition, % at 12.5 µM. 350,000 tested, 0.69% active. AID 504558, 2011; in the data active = inhibition above about 41%
Large screens that a line does not name were inactive.

COc1ccc(C(=O)Nc2ccc(C(=O)Nc3cccnc3)cc2)cc1	none
NC(CCc1ccccc1)c1csc(NC(=O)Nc2ccccc2Oc2ccccc2)n1 (centres undefined)	Peg3 prom inh 118, Shn3 inh set2 96 (no result: EBV LMP1 NFkB)
CCOC(=O)c1c(NC(N)=O)sc(C)c1C	none
NC(CCc1ccccc1)c1csc(NC(=O)NCCc2ccccc2)n1 (centres undefined)	Peg3 prom inh 93 (no result: EBV LMP1 NFkB)
O=C(O)c1cccc(N2C(=O)C=CC2=O)c1	none
Cc1ccc(C(NC(=O)C2CCN(Cc3ccc(Cl)c(Cl)c3)CC2)c2ccccn2)cc1 (centres undefined)	none (no result: EBV LMP1 NFkB)
CC(OC(=O)c1ccc(Cl)c([N+](=O)[O-])c1)C(=O)N1CCN(Cc2ccccc2)CC1 (centres undefined)	Peg3 prom inh 78
CCC(=O)Nc1ccc(C(=O)COC(=O)Cc2ccsc2)cc1	none
COc1ccc(C2Nc3ccc4ccccc4c3-c3c2c(=O)oc2ccccc32)cc1 (centres undefined)	Peg3 prom inh 56.5
CC(C)(C)C(=O)OCCNc1nc(-c2ccccc2)nc2ccccc12	none
COc1ccc(NC(=O)/C(=C\c2ccccc2)NC(=O)c2ccco2)cc1	none
O=C(CCN1CCc2ccccc2CC1)c1ccc2c(c1)OCCO2	Peg3 prom inh 106
CCOC(=O)N1CCN(C(=O)C[C@@H]2C[C@@]3(C(=O)OC)CC(C)(C)CC=C3N(CCc3ccc(OC)c(OC)c3)C2=O)CC1	none (no result: Peg3 prom inh, KKLEB tox, CF NFkB inh, Shn3 inh set2, EBV LMP1 NFkB)
COc1cccc2oc3ccc(C#CC4(N)CCCCC4)cc3c(=O)c12	Peg3 prom inh 60
Cc1nc(C)c(C(=O)Nc2cccc(F)c2)s1	none
O=C(C1=C(c2ccccc2)C(=O)c2ccccc2C1=O)c1ccccc1	Peg3 prom inh 92, CF NFkB inh 76, Shn3 inh set2 93, EBV LMP1 NFkB 90
O=C1N=c2ccccc2=C1c1sc(=S)n(-c2ccc(O)cc2)c1O	none
CC1CC(=O)c2c(cc3c(-c4c(O)cc(O)c5c(O)c6c(cc45)OC(C)CC6=O)c(O)cc(O)c3c2O)O1 (centres undefined)	Peg3 prom inh 105, CF NFkB inh 53, HIF-2a block 91
COc1cc2nc(N3CCNCC3)nc(N)c2cc1OC	Peg3 prom inh 74
C[C@@H]1CN([C@H](C)CO)C(=O)c2c(c3ccccc3n2C)-c2ccccc2CO[C@H]1CN(C)Cc1ccc(C(F)(F)F)cc1	Peg3 prom inh 59
Cc1cc(NC(=S)NC(=O)c2ccccc2)ccc1-c1cc2ccccc2oc1=O	KKLEB tox -61, CF NFkB inh 56
Cc1cc(C)c(NC(=O)c2cccc(NC(=O)c3ccco3)c2)c(C)c1	Peg3 prom inh 73
O=C1CN(C(=O)c2ccc(Cl)c([N+](=O)[O-])c2)c2ccccc2N1	none
O=C1c2ccccc2C(Nc2ccc(Cl)cc2)N1CCN1CCOCC1 (centres undefined)	EBV LMP1 NFkB 83
COC(=O)c1cnc(Nc2nc(C(N)Cc3ccccc3)cs2)nc1C(F)(F)F (centres undefined)	Peg3 prom inh 52.0 (no result: EBV LMP1 NFkB)
CCn1c(=O)c(C(=O)Nc2nc3ccccc3[nH]2)c(O)c2ccccc21	KKLEB tox -90, CF NFkB inh 89
CC(=O)NCc1ccc(C(=O)CCl)s1	Peg3 prom inh 69
Cc1cc(C(=O)N/N=C/c2cc(Br)ccc2OC(=O)c2ccccc2Cl)n[nH]1	Shn3 inh set2 90
CCC(C)Nc1nc(N)c([N+](=O)[O-])c(Nc2ccccc2OC)n1 (centres undefined)	Peg3 prom inh 60
CCOC(=O)c1c(C)c(C(=O)Nc2cc(OC)ccc2OC)c(C)n1CC	Peg3 prom inh 57
CN(C)CCCn1c(SCC(=O)N2c3ccccc3Sc3ccccc32)nc2ccccc2c1=O	Peg3 prom inh 106.7
COc1ccccc1-c1cc(-c2ccccc2)nc(SC(C(N)=O)c2ccccc2)c1C#N (centres undefined)	KKLEB tox -72, CF NFkB inh 60
CC(C)CNc1cc(N2CCCC2)ccc1[N+](=O)[O-]	Peg3 prom inh 54
CCCn1c(=O)c2c(nc3n2CCS3)n(C)c1=O	none
O=C(Nc1ccc(O)cc1)c1cc2ccccc2c(=O)s1	none
Cn1c(SCC(=O)NCC2CCCO2)ncc(C(=O)Nc2ccc(F)cc2)c1=O (centres undefined)	none
NC(c1csc(NC(=O)Nc2ccc(OC(F)(F)F)cc2)n1)C1CCCCC1 (centres undefined)	Peg3 prom inh 100, KKLEB tox -65, CF NFkB inh 69 (no result: EBV LMP1 NFkB)
CS(=O)(=O)Nc1ccc(C(=O)NCCSCc2c(F)cccc2Cl)cc1	none
COCCn1c(SCC(=O)N2CCc3ccccc32)nc2c(c1=O)SC(C)C2 (centres undefined)	EBV LMP1 NFkB 88.5
Oc1c(N=NC(=S)Nc2ccccc2F)c2ccccc2n1Cc1ccccc1Cl	EBV LMP1 NFkB inconclusive
CC(=O)NCc1ccc(C(=O)CCl)cc1	Peg3 prom inh 53
CC(=O)N1c2ccc(S(=O)(=O)N3CCCCC3)cc2CC1C(=O)Nc1ccc(C)cc1 (centres undefined)	none
Oc1ccc(C[C@H]2CNC(=S)N2CC2CCCN2C[C@H](Cc2ccccc2)N2C[C@H](Cc3ccc(O)cc3)N(CCc3ccccc3)C2=S)cc1 (some centres undefined)	Peg3 prom inh 68
S=C(Nc1ccccc1Cl)N1CCOCC1	none
Cc1ccc(COc2cccc(/C=N/NC(=O)c3nnn(-c4nonc4N)c3C)c2)cc1	Peg3 prom inh 77, CF NFkB inh 59
Cc1ccc(N2C(=O)CSC2c2ccc3c(c2)OCO3)cc1 (centres undefined)	none
CSc1nc(N(C)CCO)c2sc3nc(-c4ccco4)c4c(c3c2n1)CCC4	none
CC1(C)N(OCc2ccccc2)C(=O)C(=O)N(OCc2ccccc2)C1(C)C	none
COc1ccc(C(=O)Nc2ccc3ccccc3n2)c(OC)c1OC	KKLEB tox -52
CCCS(=O)(=O)NC(=O)C1(C)CCN(C(=O)c2ccc3ccccc3c2)C1 (centres undefined)	none (no result: EBV LMP1 NFkB)
Cc1cccc(C)c1NC(=O)CCCSc1nc2ccccc2s1	none
CS(=O)(=O)CCC(C(=O)Nc1ccc2c(c1)OCO2)N1Cc2ccccc2C1=O (centres undefined)	EBV LMP1 NFkB 60.0
CC(=O)Nc1ccc(NC(=O)CSc2ncc(C(=O)Nc3ccc(Cl)cc3)c(=O)n2C)cc1	none
Cc1cc(Nc2ccccc2)c2c([N+](=O)[O-])cc(C)c(C)c2n1	EBV LMP1 NFkB 42
